Assay results: ChEMBL document CHEMBL2218924, “A broad activity screen in support of a chemogenomic map for kinase signalling research and drug discovery” (Biochem J, 2013)

Target: BDNF/NT-3 growth factors receptor (Homo sapiens) (UniProt Q16620)
Details: at 10 µM

Sequence of BDNF/NT-3 growth factors receptor (Homo sapiens) (Q16620 32-822 limits assumed): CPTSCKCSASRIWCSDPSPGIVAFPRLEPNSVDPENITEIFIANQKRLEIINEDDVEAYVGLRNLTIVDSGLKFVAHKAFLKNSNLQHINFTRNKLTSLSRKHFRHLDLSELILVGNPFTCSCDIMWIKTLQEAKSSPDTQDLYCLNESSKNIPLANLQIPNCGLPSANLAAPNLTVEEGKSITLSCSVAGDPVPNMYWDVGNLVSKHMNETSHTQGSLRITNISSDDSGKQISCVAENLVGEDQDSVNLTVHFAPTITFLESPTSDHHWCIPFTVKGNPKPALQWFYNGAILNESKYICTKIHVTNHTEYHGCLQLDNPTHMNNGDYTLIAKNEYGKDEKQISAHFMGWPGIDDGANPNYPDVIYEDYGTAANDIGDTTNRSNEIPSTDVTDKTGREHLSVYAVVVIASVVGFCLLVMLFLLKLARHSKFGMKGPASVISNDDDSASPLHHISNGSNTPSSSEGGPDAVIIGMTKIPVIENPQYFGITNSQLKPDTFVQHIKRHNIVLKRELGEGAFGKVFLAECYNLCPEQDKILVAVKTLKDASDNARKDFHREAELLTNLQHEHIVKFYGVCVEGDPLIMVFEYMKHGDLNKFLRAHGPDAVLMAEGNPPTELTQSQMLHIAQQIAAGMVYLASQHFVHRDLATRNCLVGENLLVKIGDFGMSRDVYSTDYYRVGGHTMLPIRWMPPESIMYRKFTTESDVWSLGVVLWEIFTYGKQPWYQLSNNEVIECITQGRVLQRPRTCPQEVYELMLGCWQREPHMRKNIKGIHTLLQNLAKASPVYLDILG

| Structure (SMILES) | residual activity |
| --- | --- |
| O=Nc1c(-c2c(O)[nH]c3ccccc23)[nH]c2ccccc12 | 0% |
| COc1cc2ncc(-c3ccccc3)nc2cc1OC | 37% |
| Cc1cc(Nc2nc(-c3ccccc3)nc3ccccc23)n[nH]1 | 0% |
| COc1cc2ncnc(N3CCN(C(=O)Nc4ccc(Oc5ccccc5)cc4)CC3)c2cc1OC | 44% |
| N#Cc1cnc2cnc(NCc3cccnc3)cc2c1Nc1ccc(F)c(Cl)c1 | 1% |
| O=C1Nc2ccccc2/C1=C1/Nc2ccccc2/C1=N\OCCC(O)CO (stereo unspecified) | 0% |
| Oc1c2ccccc2c2c3c(cccc13)N=N2 | 5% |
| COc1cccc(-c2cc(=O)c3ccccc3o2)c1N | 87% |
| CNc1cc2c(Nc3cccc(Br)c3)ncnc2cn1 | 21% |
| O=[N+]([O-])c1ccc(-c2nc(-c3ccc(F)cc3)c(-c3ccncc3)[nH]2)cc1 | 107% |
| O=C(O)c1ccc2c3c1cccc3c(=O)n1c3ccccc3nc21 | 59% |
| Cn1nc2c3c(cccc31)C(=O)c1ccccc1-2 | 66% |
| CCN(CC)C(=O)c1ccc(Nc2nc(OCC3CCCCC3)c3nc[nH]c3n2)cc1 | 2% |
| COc1cc2ncnc(Nc3ccc(O)c(Br)c3)c2cc1OC | 87% |
| COc1cc2ncnc(Nc3ccc(NC(=O)c4ccccc4)cc3)c2cc1OC | 21% |
| O=C(Nc1cccc(Nc2cc(Nc3cccc(C(F)(F)F)c3)ncn2)c1)C1CC1 | 37% |

| Structure (SMILES) | residual activity |
| --- | --- |
| O=C1NC(=O)/C(=C/c2ccc3c(c2)OC(F)(F)O3)S1 | 24% |
| O=C1c2ccccc2-[n+]2ccc3c([nH]c4ccccc43)c21 | 89% |
| Ic1cccc(CSc2nnc(-c3ccncc3)o2)c1 | 28% |
| CCN(CC)CCCCN1c2ccccc2Oc2ccc(Cl)cc21 | 87% |
| CO[C@H]1[C@@H](OC)C[C@H](C)[C@@H](OC)C2=CC(=O)C=C(NC(=O)/C(C)=C/C=C/[C@H](OC)[C@@H](OC(N)=O)/C(C)=C/[C@@H]1C)C2=O | 99% |
| c1ccc(-c2n[nH]c3c2oc2ccccc23)cc1 | -3% |
| C[C@@H](N)[C@H]1CC[C@H](C(=O)Nc2ccncc2)CC1 | 99% |
| N#CC(C#N)=C(N)/C(C#N)=C/c1ccc(O)cc1 | 116% |
| O=C1Nc2ccc(Br)cc2/C1=C\c1cc2c([nH]1)CCCC2 | 44% |
| CO[C@@H]1[C@H](N(C)C(=O)c2ccccc2)C[C@H]2O[C@]1(C)n1c3ccccc3c3c4c(c5c6ccccc6n2c5c31)C(=O)NC4 | -12% |
| CC(=O)O/N=C1\C(=C2\C(=O)Nc3cc(Br)ccc32)Nc2ccccc21 | 1% |
| CN(C)CCCn1cc(C2=C(c3c[nH]c4ccccc34)C(=O)NC2=O)c2ccccc21 | 14% |
| Nc1cccc(-c2cc3c(Oc4cccc(O)c4)ncnc3[nH]2)c1 | 44% |
| CC(C)n1cnc2c(NCc3ccccc3)nc(NCCCO)nc21 | 98% |
| CC(C)n1cnc2/c(=N/c3cccc(Cl)c3)nc(NCCO)[nH]c21 | 2% |
